This is an account of results in PubChem BioAssay (Tox21).

Records with an inconclusive call do not appear. Calls of active or inactive are those of the source. Unless noted, calls come from the whole dose curve; as a rule, active = well fitted cell-killing curve with a large enough effect in the repeat runs; inconclusive = weak or mixed curves, or effect the other way; inactive = no such curve, though single readings can be large or run the other way.
% is set by controls: 0 for no effect and ±100 for the full control effect; potency is the fitted concentration of half-maximal effect.

The target in the first assay is Progesterone receptor (Homo sapiens) (UniProt P06401). Nature of the assay: qHTS assay to identify small molecule antagonists of the progesterone receptor (PR) signaling pathway (AID 1346795; active = well fitted inhibition curve with a large enough effect in the signal ratio in the repeat runs, not every such curve was filed as active; the % refers to the signal ratio). Conditions: PR-UAS-bla HEK293T, beta-lactamase FRET ratio, 16 h; series mostly up to 92.4 µM; activity change, negative = inhibition: at the top concentration. An outline of the steps: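 Beta-lactamase reporter, HEK293T PR-UAS-bla line; 2% charcoal-stripped FBS; 6 hr pre-incubation, 37C/5% CO2. Compound + R5020 1 nM final, 16 hr. LiveBLAzer B/G FRET substrate, 2 hr RT; fluorescence intensity read.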
Chain of Progesterone receptor (Homo sapiens) (P06401 whole entry, looked up): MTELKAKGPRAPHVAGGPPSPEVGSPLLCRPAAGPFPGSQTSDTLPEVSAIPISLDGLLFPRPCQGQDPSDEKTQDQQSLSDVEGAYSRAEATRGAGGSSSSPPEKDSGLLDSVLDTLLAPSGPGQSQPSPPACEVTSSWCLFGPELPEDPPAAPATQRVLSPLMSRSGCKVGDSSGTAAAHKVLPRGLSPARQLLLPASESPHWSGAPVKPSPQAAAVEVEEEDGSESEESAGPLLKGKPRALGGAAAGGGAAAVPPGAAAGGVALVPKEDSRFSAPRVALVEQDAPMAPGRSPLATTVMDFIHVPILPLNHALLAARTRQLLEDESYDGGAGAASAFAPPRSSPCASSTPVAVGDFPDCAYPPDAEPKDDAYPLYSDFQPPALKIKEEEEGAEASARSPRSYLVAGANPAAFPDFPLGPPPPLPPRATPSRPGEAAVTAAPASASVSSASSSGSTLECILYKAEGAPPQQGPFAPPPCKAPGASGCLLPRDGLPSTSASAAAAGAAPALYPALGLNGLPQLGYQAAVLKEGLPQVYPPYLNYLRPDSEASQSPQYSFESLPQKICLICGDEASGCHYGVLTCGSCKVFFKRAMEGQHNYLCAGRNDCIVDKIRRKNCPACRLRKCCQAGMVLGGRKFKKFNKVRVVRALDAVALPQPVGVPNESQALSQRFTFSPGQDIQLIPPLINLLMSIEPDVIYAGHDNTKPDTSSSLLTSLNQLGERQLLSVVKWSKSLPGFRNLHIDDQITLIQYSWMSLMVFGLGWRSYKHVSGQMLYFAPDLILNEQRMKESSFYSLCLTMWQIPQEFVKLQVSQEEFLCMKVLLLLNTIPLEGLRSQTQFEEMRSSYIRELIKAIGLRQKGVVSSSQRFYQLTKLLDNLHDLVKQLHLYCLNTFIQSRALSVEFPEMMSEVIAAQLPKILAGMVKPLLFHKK
In general terms: qHTS replaces the single test concentration by a dilution series.
Regarding `CSc1cnc(C)cn1`, the “activity change, negative = inhibition” value was 0.23% [at 238 µM] (inactive).

As to `O=C(O)c1ccc(Cl)c(Cl)c1`, the “activity change, negative = inhibition” value is 4.23% (inactive).

On to `CN(C)CCCOC1(Cc2ccccc2)CCCCCC1`, for which the “activity change, negative = inhibition” value is 2.46% [at 42.5 µM] (inactive).

With `CCOC(=O)O[C@]1(C(=O)OCCl)CC[C@H]2[C@@H]3CCC4=CC(=O)C=C[C@]4(C)[C@H]3[C@@H](O)C[C@@]21C`, the “activity change, negative = inhibition” value is 7.95% [at 42.5 µM] (inactive).

Consider `CN(C)[C@@H]1C(=O)C(C(N)=O)=C(O)[C@@]2(O)C(=O)C3=C(O)c4c(O)ccc(Cl)c4[C@@H](O)[C@H]3C[C@@H]12`, for which the “activity change, negative = inhibition” value was -6.64% [at 42.5 µM] (inactive).

As to `O=CC=C(c1ccccc1)c1ccccc1`, the Potency was 27.5 µM (active).

In the case of `CC(=O)SC[C@@H](Cc1ccccc1)C(=O)NCC(=O)OCc1ccccc1`, the “activity change, negative = inhibition” value is 7.99% [at 42.5 µM] (inactive).

For `CCCCN(CCCC)C(=O)N(CCCC)CCCC`, the “activity change, negative = inhibition” value is -4.11% (inactive).

In the case of `Cc1cc(O)c(Cl)c(C)c1Cl`, the “activity change, negative = inhibition” value was -4.81% (inactive).

Regarding `O=C(c1ccc(O)cc1O)c1ccc(O)cc1O`, the Potency was 10.9 µM (active).

Consider `Oc1ccc2c(c1)-c1ccccc1C2`, for which the Potency was 17.2 µM (active).

As for `O=C1CCCCCN1SSN1CCCCCC1=O`, the “activity change, negative = inhibition” value was 13.2% (inactive).

For the compound `CC(C)=CCOc1ccc(/C=C/C(=O)c2ccc(OCC=C(C)C)cc2OCC(=O)O)cc1`, the Potency was 26.6 µM (active).

In the case of `CCC(C)(C)C1CCCCC1OC(C)=O` (configuration not stated), the “activity change, negative = inhibition” value is -1.68% (inactive).

Turning to `CC(C)(C)C(=O)OCOC(=O)[C@@H]1N2C(=O)[C@@H](NC(=O)[C@H](N)c3ccccc3)[C@H]2SC1(C)C`, the “activity change, negative = inhibition” value is -0.112% [at 42.5 µM] (inactive).

In the case of `c1ccc(CSCc2ccccc2)cc1`, the “activity change, negative = inhibition” value is -20.5% (inactive).

System in the next assay: not listed separately
As to the kind of experiment: qHTS assay to identify small molecule antagonists of the progesterone receptor (PR) signaling pathway - cell viability counter screen (AID 1346798). Note: nearly all actives have a fitted effect of over 50% in size. The note with it: PR-UAS-bla HEK293T viability, CellTiter-Glo luminescence, 16 h; series mostly up to 92.4 µM; activity change, negative = cytotoxicity: at the top concentration. An outline of the steps: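 Luminescence readout (CellTiter-Glo, 30 min, RT) of viability in PR-UAS-bla HEK293T cells exposed to compound and R5020 agonist for 16 hr at 37C, 5% CO2; run in the same wells as the beta-lactamase reporter read.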
For `CCC(Cl)C(Cl)C(Cl)CC(Cl)C(Cl)C(C)Cl` (configuration not stated), the “activity change, negative = cytotoxicity” value was -13.7% (inactive).

As for `COC(=O)C1=C(C)NC(C)=C(C(=O)OCCc2ccc(N3CCN(C(c4ccccc4)c4ccccc4)CC3)cc2)C1c1cccc([N+](=O)[O-])c1` (configuration not stated), the “activity change, negative = cytotoxicity” value is 28.6% [at 42.5 µM] (inactive).

Take `N#CSc1ccc(N)c([N+](=O)[O-])c1`: the “activity change, negative = cytotoxicity” value was 31.6% (inactive).

As to `COc1cc(-c2ccc(N=C=O)c(OC)c2)ccc1N=C=O`, the “activity change, negative = cytotoxicity” value was 3.61% [at 42.5 µM] (inactive).

On to `CNC(=O)c1ccccc1`, for which the “activity change, negative = cytotoxicity” value is 4.94% (inactive).

On to `CC(C)(C)NC(=O)[C@@H]1C[C@@H]2CCCC[C@@H]2CN1C[C@@H](O)[C@H](Cc1ccccc1)NC(=O)[C@H](CC(N)=O)NC(=O)c1ccc2ccccc2n1`, for which the Potency was 55.2 µM (active).

`O=C(O)c1c(Cl)cccc1Cl`: the “activity change, negative = cytotoxicity” value is 4.42% (inactive).

In the case of `NNC(=O)c1cccc(C(=O)NN)c1`, the “activity change, negative = cytotoxicity” value is -1.42% (inactive).

As for `CCCCCCCCCCCCCCCS(=O)(=O)Oc1ccccc1`, the “activity change, negative = cytotoxicity” value was 0.126% [at 42.5 µM] (inactive).

As to `C1CCCC1`, the “activity change, negative = cytotoxicity” value was 5.86% (inactive).

With `NNc1nc(-c2ccc(N)cc2)cs1`, the “activity change, negative = cytotoxicity” value is 0.968% (inactive).

`O=c1cccccc1O`: the “activity change, negative = cytotoxicity” value was 16.4% (inactive).

`Nc1c(Cl)cc(Cl)cc1Cl`: the “activity change, negative = cytotoxicity” value was -1.67% (inactive).

On to `Cc1cccc(S(=O)(=O)O)c1C`, for which the “activity change, negative = cytotoxicity” value is 0.588% (inactive).

Turning to `CCCCCCCC(=O)[O-].CCCCCCCC(=O)[O-].[Zn+2]`, the “activity change, negative = cytotoxicity” value is -4.11% [at 42.5 µM] (inactive).

On to `COc1cc(-c2nc(NC(=O)c3cc4cc(C)cc(C)c4n3CC(=O)O)sc2CCC2CCCCC2)c(OC)cc1Cl`, for which the Potency was 14.1 µM (active).

As for `Cc1ccc(O)c2ncccc12`, the “activity change, negative = cytotoxicity” value is -22% [at 42.5 µM] (inactive).

For `CCCCCOc1ccccc1/C(=C\SC)n1ccnc1`, the Potency was 5.31 µM (active).

For the compound `C/C=C(\C)C(=O)OCc1ccccc1`, the “activity change, negative = cytotoxicity” value is 7.43% (inactive).

Turning to `CSc1cnc(C)cn1`, the “activity change, negative = cytotoxicity” value was 2.71% [at 238 µM] (inactive).

As to `O=C(O)c1ccc(Cl)c(Cl)c1`, the “activity change, negative = cytotoxicity” value was -14% (inactive).

For `CN(C)CCCOC1(Cc2ccccc2)CCCCCC1`, the “activity change, negative = cytotoxicity” value was -1.52% [at 42.5 µM] (inactive).

For the compound `CCOC(=O)O[C@]1(C(=O)OCCl)CC[C@H]2[C@@H]3CCC4=CC(=O)C=C[C@]4(C)[C@H]3[C@@H](O)C[C@@]21C`, the “activity change, negative = cytotoxicity” value is -1.29% [at 42.5 µM] (inactive).

Take `CN(C)[C@@H]1C(=O)C(C(N)=O)=C(O)[C@@]2(O)C(=O)C3=C(O)c4c(O)ccc(Cl)c4[C@@H](O)[C@H]3C[C@@H]12`: the “activity change, negative = cytotoxicity” value is -15.5% [at 42.5 µM] (inactive).

On to `O=CC=C(c1ccccc1)c1ccccc1`, for which the Potency was 61.6 µM (active).

`CC(=O)SC[C@@H](Cc1ccccc1)C(=O)NCC(=O)OCc1ccccc1`: the “activity change, negative = cytotoxicity” value was 0.214% [at 42.5 µM] (inactive).

For the compound `CCCCN(CCCC)C(=O)N(CCCC)CCCC`, the “activity change, negative = cytotoxicity” value was 5.93% (inactive).

For `Oc1ccc2c(c1)-c1ccccc1C2`, the “activity change, negative = cytotoxicity” value is 17.3% (inactive).

Turning to `O=C1CCCCCN1SSN1CCCCCC1=O`, the “activity change, negative = cytotoxicity” value is 25.2% (inactive).

For `CC(C)=CCOc1ccc(/C=C/C(=O)c2ccc(OCC=C(C)C)cc2OCC(=O)O)cc1`, the “activity change, negative = cytotoxicity” value was -19.8% [at 42.5 µM] (inactive).

As for `CCC(C)(C)C1CCCCC1OC(C)=O` (configuration not stated), the “activity change, negative = cytotoxicity” value is -0.428% (inactive).

Regarding `CC(C)(C)C(=O)OCOC(=O)[C@@H]1N2C(=O)[C@@H](NC(=O)[C@H](N)c3ccccc3)[C@H]2SC1(C)C`, the “activity change, negative = cytotoxicity” value was -5.85% [at 42.5 µM] (inactive).

Take `c1ccc(CSCc2ccccc2)cc1`: the “activity change, negative = cytotoxicity” value is -1.15% (inactive).

System in a further assay: not listed separately
Nature of the assay: qHTS assay to identify small molecule agonists of the progesterone receptor (PR) signaling pathway - cell viability counter screen (AID 1346799; calls by dose curve; note: nearly all actives have a fitted effect of over 45% in size). Conditions: PR-UAS-bla HEK293T viability, CellTiter-Glo luminescence, 16 h; series mostly up to 92.4 µM; activity change, negative = cytotoxicity: at the top concentration. An outline of the steps: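 HEK293T PR-UAS-bla, 3,000 cells/well, 2% charcoal-stripped FBS; 6 h settle, compound 16 h at 37C/5% CO2; LiveBLAzer 2 h RT, then CellTiter-Glo 30 min RT, luminescence read.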
`COC(=O)C1=C(C)NC(C)=C(C(=O)OCCc2ccc(N3CCN(C(c4ccccc4)c4ccccc4)CC3)cc2)C1c1cccc([N+](=O)[O-])c1` (configuration not stated): the “activity change, negative = cytotoxicity” value was 6.73% [at 42.5 µM] (inactive).

`CCCCCCCCCCCCCCCC(=O)OC[C@H](O)[C@H]1OC(=O)C(O)=C1O`: the Potency was 27.3 µM (active).

For the compound `N#CSc1ccc(N)c([N+](=O)[O-])c1`, the “activity change, negative = cytotoxicity” value was 2.89% (inactive).

Regarding `COc1cc(-c2ccc(N=C=O)c(OC)c2)ccc1N=C=O`, the “activity change, negative = cytotoxicity” value was -1.67% [at 42.5 µM] (inactive).

Regarding `CNC(=O)c1ccccc1`, the “activity change, negative = cytotoxicity” value was 1.58% (inactive).

Consider `CC(C)(C)NC(=O)[C@@H]1C[C@@H]2CCCC[C@@H]2CN1C[C@@H](O)[C@H](Cc1ccccc1)NC(=O)[C@H](CC(N)=O)NC(=O)c1ccc2ccccc2n1`, for which the Potency was 39.1 µM (active).

As for `O=C(O)c1c(Cl)cccc1Cl`, the “activity change, negative = cytotoxicity” value is 0.966% (inactive).

Consider `NNC(=O)c1cccc(C(=O)NN)c1`, for which the “activity change, negative = cytotoxicity” value is -22.2% (inactive).

On to `CCCCCCCCCCCCCCCS(=O)(=O)Oc1ccccc1`, for which the “activity change, negative = cytotoxicity” value was -6.72% [at 42.5 µM] (inactive).

`C1CCCC1`: the “activity change, negative = cytotoxicity” value was 0.744% (inactive).

Consider `Nc1c(Cl)cc(Cl)cc1Cl`, for which the “activity change, negative = cytotoxicity” value is -5.29% (inactive).

For `Cc1cccc(S(=O)(=O)O)c1C`, the “activity change, negative = cytotoxicity” value was -0.205% (inactive).

`CCCCCCCC(=O)[O-].CCCCCCCC(=O)[O-].[Zn+2]`: the “activity change, negative = cytotoxicity” value is 13.2% [at 42.5 µM] (inactive).

Regarding `COc1cc(-c2nc(NC(=O)c3cc4cc(C)cc(C)c4n3CC(=O)O)sc2CCC2CCCCC2)c(OC)cc1Cl`, the Potency is 11.2 µM (active).

Consider `CCCCCOc1ccccc1/C(=C\SC)n1ccnc1`, for which the Potency is 7.5 µM (active).

Consider `C/C=C(\C)C(=O)OCc1ccccc1`, for which the “activity change, negative = cytotoxicity” value is 25.3% (inactive).

In the case of `CSc1cnc(C)cn1`, the “activity change, negative = cytotoxicity” value is 5.01% [at 240 µM] (inactive).

As to `O=C(O)c1ccc(Cl)c(Cl)c1`, the “activity change, negative = cytotoxicity” value is -25.3% (inactive).

Consider `CN(C)[C@@H]1C(=O)C(C(N)=O)=C(O)[C@@]2(O)C(=O)C3=C(O)c4c(O)ccc(Cl)c4[C@@H](O)[C@H]3C[C@@H]12`, for which the “activity change, negative = cytotoxicity” value was -19.9% [at 42.5 µM] (inactive).

As to `CC(=O)SC[C@@H](Cc1ccccc1)C(=O)NCC(=O)OCc1ccccc1`, the “activity change, negative = cytotoxicity” value was 0.572% [at 42.5 µM] (inactive).

In the case of `CCCCN(CCCC)C(=O)N(CCCC)CCCC`, the “activity change, negative = cytotoxicity” value was -2.74% (inactive).

Consider `Cc1cc(O)c(Cl)c(C)c1Cl`, for which the “activity change, negative = cytotoxicity” value is -9.63% (inactive).

As for `O=C(c1ccc(O)cc1O)c1ccc(O)cc1O`, the “activity change, negative = cytotoxicity” value was 32.7% (inactive).

Turning to `Oc1ccc2c(c1)-c1ccccc1C2`, the “activity change, negative = cytotoxicity” value was 47.5% (inactive).

Consider `CC(C)=CCOc1ccc(/C=C/C(=O)c2ccc(OCC=C(C)C)cc2OCC(=O)O)cc1`, for which the “activity change, negative = cytotoxicity” value was -28% [at 42.5 µM] (inactive).

In the case of `CCC(C)(C)C1CCCCC1OC(C)=O` (configuration not stated), the “activity change, negative = cytotoxicity” value is -0.254% (inactive).

`CC(C)(C)C(=O)OCOC(=O)[C@@H]1N2C(=O)[C@@H](NC(=O)[C@H](N)c3ccccc3)[C@H]2SC1(C)C`: the “activity change, negative = cytotoxicity” value was 5.38% [at 42.5 µM] (inactive).

As for `c1ccc(CSCc2ccccc2)cc1`, the “activity change, negative = cytotoxicity” value is -15.5% (inactive).
